Structures are written as SMILES. “And” between values parts separate entries of the source, which are not always exact repeats. Equal values may be shown once. A number with no mark means an inactive call. Inconclusive results are not listed. The source made the active and inactive calls.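 How the source made its calls, unless noted: active means compounds whose cell count with miR-34 switched on is under 0.7 times the count with it off; inactive means the rest.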

The nature of the first assay: JHH-DIPG-1 glioma cell viability, MIPE5.0 library, CellTiter-Glo luminescence, qHTS (AID 1347067; cut-off not given, nearly all actives have AC50 up to about 26 µM;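 further: cells exposed to compound for 48 hours before readout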). The note with it: JHH-DIPG-1 glioma viability, CellTiter-Glo ATP luminescence.
On to `CS(=O)(=O)c1ccc(C2=C(c3ccccc3)C(=O)OC2)cc1`, for which the result was inactive.
`COc1ccc(/C=C/C(=O)Nc2ccccc2C(=O)O)cc1OC`: the outcome was inactive.
Take `CC(C(=O)O)c1ccc(-c2ccccc2)c(F)c1` (centres undefined): the call was inactive.
`Nc1ncnc2c1ncn2[C@@H]1O[C@H](CO)[C@@H](O)[C@@H]1O`: the call was inactive.
`CN(C)c1nc(N(C)C)nc(N(C)C)n1`: the call was inactive.
On the same count and under the same terms, with `COC(=O)[C@H](c1ccccc1Cl)N1CCc2sccc2C1` the entry was “inactive”.
Same read-out and setting: in the case of `C[C@H]1COc2c(N3CCN(C)CC3)c(F)cc3c(=O)c(C(=O)O)cn1c23` it was “inactive”; in that of `CC1=C(/C=C/C(C)=C/C=C/C(C)=C\C(=O)O)C(C)(C)CCC1`, “inactive”; in that of `CCc1ccc(CCOc2ccc(CC3SC(=O)NC3=O)cc2)nc1` (centres undefined), “inactive”.

The next assay can be described thus: growth inhibition of DIPG cells – cell-based, MIPE5.0 library, qHTS (AID 1347068; cut-off not given, nearly all actives have IC50 up to about 30 µM). The note with it: SU-DIPG-XXV viability. On the technique in general: In qHTS, concentration-response curves come from the screen itself.
As to `CS(=O)(=O)c1ccc(C2=C(c3ccccc3)C(=O)OC2)cc1`, the outcome was inactive.
On the same count and under the same terms, with `COc1ccc(/C=C/C(=O)Nc2ccccc2C(=O)O)cc1OC` the entry was “inactive”; with `CC(C(=O)O)c1ccc(-c2ccccc2)c(F)c1` (centres undefined), “inactive”; with `Nc1ncnc2c1ncn2[C@@H]1O[C@H](CO)[C@@H](O)[C@@H]1O`, “inactive”.
The same measure, in the same setting: with `CN(C)c1nc(N(C)C)nc(N(C)C)n1` the entry was “inactive”.
Same read-out and setting: with `COC(=O)[C@H](c1ccccc1Cl)N1CCc2sccc2C1` the entry was “inactive”.
Take `C[C@H]1COc2c(N3CCN(C)CC3)c(F)cc3c(=O)c(C(=O)O)cn1c23`: the outcome was inactive.
Same read-out and setting: in the case of `CC1=C(/C=C/C(C)=C/C=C/C(C)=C\C(=O)O)C(C)(C)CCC1` it was “inactive”.

A further assay in a line: viability loss with induced miR-34 in A549 – imaging, A549 dox-inducible miR-34, nuclei and caspase counts, primary screen (AID 1347080). The note with it: A549 miR-34 inducible, Hoechst nuclei count, 48 h; hits give low values; cell number ratio, induced over uninduced.
As for `Cc1cccc(C)c1NC(=O)C1CCCCN1C` (centres undefined), the fold change is 0.977 and 0.928 and 0.875.
As to `CCCCC(=O)N(Cc1ccc(-c2ccccc2-c2nn[nH]n2)cc1)[C@H](C(=O)O)C(C)C`, the fold change is 0.954 and 0.853.
On the same count and under the same terms, with `Nc1ncnc2c1ncn2[C@@H]1O[C@H](CO)[C@@H](O)[C@@H]1O` the figure was 0.95 and 0.835 and 0.86; with `O=c1ccc2ccc(O)c(O)c2o1`, 0.898 and 0.94; with `Cc1occc(=O)c1O`, 1.32.
The same measure, in the same setting: with `COc1ccc(-c2cc(=O)c3c(OC)c(OC)c(OC)c(OC)c3o2)cc1OC` the figure was 0.981 and 0.97.
Same read-out and setting: with `COC(=O)[C@H](c1ccccc1Cl)N1CCc2sccc2C1` the figure was 0.979 and 0.893 and 0.849; with `C[N+]1(C)CCCC(OC(=O)C(O)(c2ccccc2)c2ccccc2)C1` (centres undefined), 0.951 and 0.851 and 0.901; with `O=[N+]([O-])c1cccc2cn[nH]c12`, 1.03 and 0.867 and 0.91.
With `C[C@H]1COc2c(N3CCN(C)CC3)c(F)cc3c(=O)c(C(=O)O)cn1c23`, the fold change is 0.893 and 0.857.
In the case of `COc1ccc(C[C@H](N)C(=O)N[C@H]2[C@@H](O)[C@H](n3cnc4c(N(C)C)ncnc43)O[C@@H]2CO)cc1`, the fold change was 1.03 and 1.04.
The same measure, in the same setting: with `CC[C@H]1OC(=O)[C@H](C)[C@@H](O[C@H]2C[C@@](C)(OC)[C@@H](O)[C@H](C)O2)[C@H](C)[C@@H](O[C@@H]2O[C@H](C)C[C@H](N(C)C)[C@H]2O)[C@](C)(OC)C[C@@H](C)C(=O)[C@H](C)[C@@H](O)[C@]1(C)O` the figure was 0.89 and 0.856.

The values are drawn from PubChem BioAssay.
